# Assay results from PubChem BioAssay (Tox21).
# Values joined by “and” are separate entries in the source; they are usually repeats but may differ in a detail not shown here. Equal values may be shown once. Results filed as inconclusive are left out. Entries that show only a call come without a potency. Values without a mark were called inactive. Active and inactive are the calls of the source. The call rests on the fitted dose curve; in most records, active means well fitted cell-killing curve with a large enough effect in the repeat runs; inconclusive means weak or mixed curves, or effect the other way; inactive means flat fitted curve, though single readings scatter.
# How the values were obtained:
# [1] = cAMP Responsive Elements (CRE) small molecule antagonists, cell-based qHTS assay: qHTS cell viability counter screen (AID 2060913); further: nearly all actives have a fitted effect of over 40% in size
# In short: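 Viability of NKH477-stimulated (0.25 uM final) CRE-bla HEK293T cells is measured by CellTiter-Glo luminescence following 3 hrs compound exposure at 37 C.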
# [2] = cAMP Responsive Elements (CRE) small molecule agonists, cell-based qHTS assay: qHTS cell viability counter screen (AID 2060914);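 further: viability read after 3 h of compound exposure; nearly all actives have a fitted effect of over 50% in size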
# In short: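 CRE-bla HEK293T cells in 10% dialyzed FBS medium were exposed to compounds for 3 h at 37C after 18 h plating. CellTiter-Glo was then added in the same wells, and luminescence was read after 30 min at room temperature.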
# Potency means the concentration at half of the fitted maximal effect.
Compound,Potency [1],Potency [2],"viability change, negative = cytotoxic [1]","activity change, negative = cytotoxicity [2]"
CCNc1nc(NC(C)C)nc(SC)n1,inactive,inactive,–,–
CN1C(=O)C(O)N=C(c2ccccc2)c2cc(Cl)ccc21 (stereo not given),inactive,inactive,–,–
CCNc1nc(NC(C)C)nc(OC)n1,inactive,inactive,–,–
ClC(Cl)=C(c1ccc(Cl)cc1)c1ccccc1Cl,inactive,inactive,–,–
Oc1ccc(C(=C(Cl)Cl)c2ccc(O)cc2)cc1,inactive,inactive,–,–
COc1cccc(C=O)c1,inactive,inactive,–,–
S=c1[nH]c2ccccc2[nH]1,inactive,inactive,–,–
CCCSC(=O)N(CCC)CCC,inactive,inactive,–,–
CC(C)OC(=O)Cc1ccccc1,inactive,inactive,–,–
C[N+](C)(C)CC(=O)[O-],inactive,inactive,–,–
CCN(C(C)=O)c1cccc(-c2ccnc3c(C#N)cnn23)c1,inactive,inactive,–,–
O=C(Cl)c1ccc(Cl)cc1,inactive,inactive,–,–
CCCCOCCOC(C)=O,inactive,inactive,–,–
O=C(NC(=O)c1c(F)cccc1F)Nc1ccc(Oc2ccc(C(F)(F)F)cc2Cl)cc1F,inactive,inactive,–,–
C=CCc1ccc2c(c1)OCO2,inactive,inactive,–,–
Nc1ccc(Cc2ccc(N)cc2)cc1,inactive,inactive,–,–
CC1CN1P(=O)(N1CC1C)N1CC1C (stereo not given),inactive,inactive,–,–
COC1CC(=C(c2cccs2)c2cccs2)C[N+](C)(C)C1 (stereo not given),inactive,inactive,–,–
COC(=O)C(C)N(C(=O)c1ccco1)c1c(C)cccc1C (stereo not given),inactive,inactive,–,–
CCOC(=O)c1ccccc1N,inactive,inactive,–,–
Cc1ccc(OP(=O)(Oc2ccc(C)cc2)Oc2ccc(C)cc2)cc1,inactive,inactive,–,–
Clc1cccc(N2CCNCC2)c1,inactive,inactive,–,–
C=CCc1ccccc1O,inactive,inactive,–,–
C=CC(Cl)CCl (stereo not given),inactive,inactive,–,–

Compound,Potency [1],Potency [2],"viability change, negative = cytotoxic [1]","activity change, negative = cytotoxicity [2]"
c1ccc(NNc2ccccc2)cc1,inactive,inactive,–,–
CC(C)(C)OOC(C)(C)C,inactive,inactive,–,–
O=[N+]([O-])c1cccc2cccc([N+](=O)[O-])c12,inactive,inactive,–,–
COC(=O)c1c(C(F)F)nc(C(F)(F)F)c(C2=NCCS2)c1CC(C)C,inactive,inactive,–,–
CCCCCCCCn1sccc1=O,54.6 µM (active) and 64.1 µM (active),43.4 µM (active),–,–
c1cc[c]([Hg][c]2ccccc2)cc1,inactive,inactive,–,–
COc1cc(C[C@@H](C)N)c(OC)cc1Br,inactive,inactive,–,–
O=[N+]([O-])c1cccc2cccnc12,inactive,inactive,–,–
O=[N+]([O-])c1cc(C(F)(F)F)c(Cl)c([N+](=O)[O-])c1Cl,inactive,inactive,–,–
C[C@@H]1CC2=CC(=O)CC[C@@H]2[C@H]2CC[C@@]3(C)[C@@H](CC[C@]3(C)O)[C@@H]21,inactive,inactive,–,–
Nc1ccc(N)cc1,inactive,inactive,–,–
Nc1ncc([N+](=O)[O-])s1,inactive,inactive,–,–
O=C(NC(=O)c1c(F)cccc1F)Nc1cc(Cl)c(Oc2ncc(C(F)(F)F)cc2Cl)c(Cl)c1,inactive,inactive,–,–
N#CC(C#N)=Cc1ccc(O)c(O)c1,inactive,inactive,–,–
CC(=O)C(Cl)(Cl)Cl,26.4 µM (active),inactive,–,–
O=S(=O)(O)C(F)(F)C(F)(F)C(F)(F)C(F)(F)F,inactive,inactive,–,–
C/C=C/CC#N,inactive,inactive,–,–
C=C(Cl)CSC(=S)N(CC)CC,inactive,inactive,–,–
CCCN(CCCl)c1c([N+](=O)[O-])cc(C(F)(F)F)cc1[N+](=O)[O-],inactive,inactive,–,–
O=C1CC(=O)NC(=O)N1,inactive,inactive,–,–
C=C(Cl)Cl,inactive,inactive,–,–
N#Cc1ccc(Cl)cc1,inactive,inactive,–,–
COC(N)=O,inactive,inactive,–,–
O=S(=O)(c1ccc(O)cc1)c1ccc(O)cc1,inactive,inactive,–,–

Compound,Potency [1],Potency [2],"viability change, negative = cytotoxic [1]","activity change, negative = cytotoxicity [2]"
C[N+](C)(C)CCOC(=O)C(O)(c1ccccc1)c1ccccc1,inactive,inactive,–,–
CC(c1ccc(O)cc1)c1ccc(O)cc1,inactive,inactive,–,–
C1=Cc2cccc3cccc1c23,inactive,inactive,–,–
C=CC(=O)OCC(CC)CCCC (stereo not given),inactive,inactive,–,–
O=C(O)COc1ccccc1,inactive,inactive,–,–
CCOP(=S)(OCC)SCS(=O)(=O)C(C)(C)C,inactive,inactive,–,–
FC(Cl)(Cl)Cl,inactive,inactive,–,–
O=C1NC(=O)C(=O)C(=O)N1,inactive,inactive,–,–
CC(C#N)CCC#N (stereo not given),inactive,inactive,–,–
COCCOCCO,inactive,inactive,–,–
O=c1c(C2CC(c3ccc(-c4ccc(Br)cc4)cc3)Cc3ccccc32)c(O)sc2ccccc12 (stereo not given),inactive,inactive,–,–
CCCCS(=O)(=O)Cl,inactive,inactive,–,–
CC(C)(C#N)C(C)(C)C#N,inactive,inactive,–,–
Clc1ccccc1,inactive,inactive,–,–
CCC(Cl)CCl (stereo not given),inactive,inactive,–,–
Cc1ncc2n1-c1ccc(Cl)cc1C(c1ccccc1F)=NC2,inactive,inactive,–,–
C=CC(=C)C,inactive,inactive,–,–
N[C@@H](Cc1ccc(Oc2cc(I)c(O)c(I)c2)c(I)c1)C(=O)O,inactive,inactive,–,–
CC1(C)Cc2cccc(O)c2O1,inactive,inactive,–,–
O=C(O)c1cc(I)cc(I)c1I,inactive,inactive,–,–
O=C1CC[C@@]2(O)[C@H]3Cc4ccc(O)c5c4[C@@]2(CCN3CC2CC2)[C@H]1O5,inactive,inactive,–,–
CON(C)C(=O)Nc1ccc(Cl)c(Cl)c1,inactive,inactive,–,–
CCC(=O)OC1(c2ccccc2)CCN(C)CC1,inactive,inactive,–,–
CC(=O)[O-].CC(=O)[O-].CC(=O)[O-].[Sb+3],–,–,0.272% [at 3.27 µM],-8.91% [at 3.27 µM]

Compound,Potency [1],Potency [2],"viability change, negative = cytotoxic [1]","activity change, negative = cytotoxicity [2]"
Clc1ccc(C(c2ccc(Cl)cc2)C(Cl)Cl)cc1,inactive,62.1 µM (active),–,–
N#Cc1c[nH]cc1-c1cccc2c1OC(F)(F)O2,inactive,inactive,–,–
ClC(Cl)=C(Cl)Cl,inactive,inactive,–,–
CCCCCCCCCCCCBr,inactive,inactive,–,–
Nc1ccc2c(c1)Cc1ccccc1-2,inactive,inactive,–,–
O=C1C(Cl)=C(Cl)C(=O)c2ccccc21,inactive,inactive,–,–
CNC(C)Cc1ccccc1OC (stereo not given),inactive,inactive,–,–
O=[N+]([O-])c1ccc(Cl)cc1,inactive,inactive,–,–
O=C(O)C(F)(F)C(F)(F)C(F)(F)C(F)(F)C(F)(F)C(F)(F)C(F)(F)C(F)(F)C(F)(F)F,inactive,inactive,–,–
O=P(OCCCl)(OCCCl)OCCCl,inactive,inactive,–,–
C=CC=O,inactive,inactive,–,–
Cc1ccc(N=CN(C)C=Nc2ccc(C)cc2C)c(C)c1,inactive,inactive,–,–
CCN(CCO)CCO,inactive,inactive,–,–
O=c1oc2ccccc2c(O)c1C(CC(O)c1ccc(-c2ccc(Br)cc2)cc1)c1ccccc1 (stereo not given),inactive,inactive,–,–
N#CC(Cl)(Cl)Cl,inactive,inactive,–,–
CC(C)c1cccc(C(C)C)c1O,inactive,inactive,–,–
CCOP(=S)(OCC)OP(=S)(OCC)OCC,inactive,inactive,–,–
OP(O)c1ccccc1,inactive,inactive,–,–
CC(C)(C)C(=O)Cl,inactive,inactive,–,–
CC(C)(C)OO,inactive,inactive,–,–
Oc1ccc(Cl)cc1Cl,inactive,inactive,–,–
COCCl,inactive,inactive,–,–
CC(=O)OC(c1ccccc1)C(Cl)(Cl)Cl (stereo not given),inactive,inactive,–,–
c1ccc(C2CC2)c(OCC2=NCCN2)c1,inactive,inactive,–,–

Compound,Potency [1],Potency [2],"viability change, negative = cytotoxic [1]","activity change, negative = cytotoxicity [2]"
CCCC[N+]1(C)CCCC1,inactive,inactive,–,–
CC(C)NCC(O)c1ccccc1Cl (stereo not given),inactive,inactive,–,–
CN1C(=O)CN=C(c2ccccc2)c2cc(Cl)ccc21,inactive,inactive,–,–
CCOC(=O)C1OC1(C)c1ccccc1 (stereo not given),inactive,inactive,–,–
CCN[C@H](C)Cc1cccc(C(F)(F)F)c1,inactive,inactive,–,–
N#CCBr,inactive,inactive,–,–
O=[N+]([O-])c1cc(Cl)c(Cl)c(Cl)c1,inactive,inactive,–,–
C=CC(C)(CCC=C(C)C)OC(=O)c1ccccc1N (stereo not given),inactive,inactive,–,–
ClCc1cccnc1,inactive,inactive,–,–
C#CCO,inactive,inactive,–,–
CC1(C)C(=O)NC(=O)NC1=O,inactive,inactive,–,–
CC(C)=CC1C(C(=O)OCc2coc(Cc3ccccc3)c2)C1(C)C (stereo not given),inactive,inactive,–,–
CCOC(=O)/C=C(C)/C=C/C[C@@H](C)CCCC(C)C,inactive,inactive,–,–
CCCCOCCOP(=O)(OCCOCCCC)OCCOCCCC,inactive,inactive,–,–
CC(C)(C)c1ccc(OP(=O)(Oc2ccccc2)Oc2ccccc2)cc1,inactive,inactive,–,–
COc1ccc(C=O)cc1OC,inactive,inactive,–,–
COc1cccc([C@@]2(O)CCCC[C@@H]2CN(C)C)c1,inactive,inactive,–,–
N#C/C=C/c1ccccc1,inactive,inactive,–,–
CC(C)(C)NCC(O)c1cc(Cl)c(N)c(Cl)c1 (stereo not given),inactive,inactive,–,–
CN1C(=O)[C@@H](NC(=O)c2cc3ccccc3[nH]2)N=C(c2ccccc2)c2ccccc21,inactive,inactive,–,–
CC(=O)CCC(C)=O,inactive,inactive,–,–
O=S(=O)(O)O,inactive,inactive,–,–
O=C(O)C(F)(F)C(F)(F)C(F)(F)C(F)(F)C(F)(F)C(F)(F)C(F)(F)F,inactive,inactive,–,–
N#CN=C(N)N,inactive,inactive,–,–
